Measurements published in PubChem BioAssay (NCATS).
Results filed as inconclusive are left out. Calls of active or inactive are those of the source. The call rests on the fitted dose curve; in most records, active means well fitted inhibition curve with a large enough effect; inconclusive means small, poorly fitted or top-dose-only effect; inactive means flat fitted curve, though single readings scatter.

Legend:
Assay in all cases: qHTS profiling for inhibitors of Plasmodium falciparum proliferation (AID 504749); further: nearly all actives have a fitted effect of over 60% in size
Details in all cases: P. falciparum in erythrocytes, SYBR Green DNA, 72 h; series mostly up to 28.7 µM
ECU = system: ECU
Procedure, shortened: (§1)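 P. falciparum-infected erythrocytes (0.3% parasitemia, 2.5% hematocrit) incubated with compound 72 h at 37 C, 5% CO2. Parasite DNA detected by SYBR Green after lysis, overnight at room temperature; normalised to 0.29 uM artemisinin and DMSO.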

FAB9 = system: FAB9
Procedure, shortened: as §1

GB4 = system: GB4
Procedure, shortened: as §1

HB3 = system: HB3
Procedure, shortened: as §1

ICS = system: ICS
Procedure, shortened: as §1

JCK = system: JCK
Procedure, shortened: as §1

N140 = system: N140
Procedure, shortened: as §1

P93_24 = system: P93_24
Procedure, shortened: as §1

P94_40 = system: P94_40
Procedure, shortened: as §1

PAD = system: PAD
Procedure, shortened: as §1

PC15 = system: PC15
Procedure, shortened: as §1

PC26 = system: PC26
Procedure, shortened: as §1

PC49 = system: PC49
Procedure, shortened: as §1

SC27B = system: SC27B
Procedure, shortened: as §1

TAB109 = system: TAB109
Procedure, shortened: as §1

TAB113 = system: TAB113
Procedure, shortened: as §1

TAB165 = system: TAB165
Procedure, shortened: as §1

W2 = system: W2
Procedure, shortened: as §1

Measured: Potency
Potency means the concentration at half of the fitted maximal effect.

NCCc1ccn[nH]1
inactive: all assays above

C[C@@H]1CN(CCCn2c3ccccc3c3ccccc32)C[C@H](C)N1
active: ECU 10 µM | GB4 13.5 µM | ICS 5.01 µM | N140 12.6 µM | P93_24 5.01 µM | P94_40 8.91 µM | PAD 1.78 µM | TAB109 11.2 µM | TAB165 7.08 µM | W2 2.39 µM
inactive: FAB9 | HB3 | JCK

CN(C)/N=N/c1nc[nH]c1C(N)=O
inactive: all assays above

COc1cc(C(=S)N2CCOCC2)cc(OC)c1OC
not listed: TAB165
inactive: all other assays above

Cc1cc(N)c2cc(NC(=O)Nc3ccc4nc(C)cc(N)c4c3)ccc2n1
active: ECU 10 µM | FAB9 5.01 µM | GB4 7.57 µM | HB3 4.47 µM | ICS 5.01 µM | JCK 11.2 µM | N140 11.2 µM | P94_40 12.6 µM | PAD 12.6 µM | SC27B 12.6 µM | TAB109 12.6 µM | TAB113 10 µM | TAB165 5.62 µM | W2 0.849 µM

Nc1ccc(/C=C/c2ccc(N)cc2S(=O)(=O)O)c(S(=O)(=O)O)c1
not listed: TAB113
inactive: all other assays above

C#C[C@]1(OC(C)=O)CC[C@H]2[C@@H]3CCC4=C[C@@H](OC(C)=O)CC[C@@H]4[C@H]3CC[C@@]21C
inactive: all assays above

CC1(C)CCC(NC(=O)[C@@H](N)CCC(=O)O)CC1
not listed: PC26
inactive: all other assays above

CCCn1c(=O)[nH]c(=O)c2[nH]cnc21
inactive: all assays above

Nc1ccc(C(=O)O)cc1
inactive: all assays above

CC(O)C(=O)O (centres undefined)
inactive: all assays above

CCN(CC)C(=O)N1CCN(C)CC1
inactive: all assays above

O=C(O)c1cc2cc(Cc3cccnc3)ccc2o1
inactive: all assays above

O=C(OCCOCCO)c1ccccc1Nc1cccc(C(F)(F)F)c1
inactive: all assays above

Nc1cc(Cl)c(NC2=NCCN2)c(Cl)c1
inactive: all assays above

CC(=O)Oc1ccc(C(=C2CCCCC2)c2ccc(OC(C)=O)cc2)cc1
inactive: all assays above

CC(=O)Nc1c(I)cc(I)c(C(=O)O)c1I
not listed: P93_24
inactive: all other assays above

CCCCN1CCCC1C(=O)Nc1c(C)cc(C)cc1C (centres undefined)
not listed: ICS | W2
inactive: all other assays above

C1CCc2nnnn2CC1
inactive: all assays above

Cc1cccn2c(=O)c(-c3nnn[nH]3)cnc12
inactive: all assays above

CCN1CCCC1=O
inactive: all assays above

CC(C)(C)CC(C)(C)c1ccc(O)c(Cc2ccc(Cl)cc2Cl)c1
active: ECU 2 µM | FAB9 5.62 µM | GB4 0.849 µM | HB3 2 µM | ICS 0.316 µM | JCK 3.16 µM | N140 0.794 µM | P93_24 1.26 µM | P94_40 1 µM | PAD 1 µM | PC15 2.24 µM | PC26 1.51 µM | PC49 1.78 µM | SC27B 1.26 µM | TAB109 2 µM | TAB113 1.12 µM | TAB165 0.794 µM | W2 0.426 µM

CN1C2CCC1CC(OC(=O)c1c[nH]c3ccccc13)C2 (centres undefined)
not listed: PC15 | PC26
inactive: all other assays above

CNCCC(Oc1ccccc1C)c1ccccc1 (centres undefined)
active: W2 3.79 µM
not listed: ICS | N140 | P93_24 | PC15 | PC26 | PC49 | TAB165
inactive: all other assays above

N[C@H](CO)C(=O)O
inactive: all assays above

CC(=O)OCC(=O)NCCCOc1cccc(CN2CCCCC2)c1
inactive: all assays above
